Source: PubChem BioAssay (NCI)
Compounds without any hit were thinned out: in the full panel of roughly 79,000, 15% have a hit. Activity calls are given as the source filed them. No stated cut-off is given here; in the data, active means growth inhibition above about 70%; inactive means the rest.

Legend:
[1] = NCI Yeast Anticancer Drug Screen. Data for the mec2-1 strain (AID 157); conditions: S. cerevisiae mec2-1 strain, stronger effect = higher value
Outline: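 Mutant yeast (mec2-1) grown with compound; growth inhibition relative to vehicle control reported.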

[2] = NCI Yeast Anticancer Drug Screen. Data for the sgs1 mgt1 strain (AID 161);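 further: 0% = growth of cultures given vehicle only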; conditions: S. cerevisiae sgs1 mgt1 strain, stronger effect = higher value
Outline: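 Yeast cells carrying a defined DNA-repair defect were exposed to test compounds. Growth inhibition was measured relative to vehicle-treated controls.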

[3] = NCI Yeast Anticancer Drug Screen. Data for the CLN2oe strain (AID 163);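 further: 0% = growth of vehicle-only control cultures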; conditions: S. cerevisiae CLN2oe strain, stronger effect = higher value
Outline: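 Compounds are applied to yeast harbouring a defined cell-cycle control change; reduced growth compared with vehicle-treated controls gives the value.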

[4] = NCI Yeast Anticancer Drug Screen. Data for the cln2 rad14 strain (AID 165);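 further: 0% = growth equal to vehicle treated cultures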; conditions: S. cerevisiae cln2 rad14 strain, stronger effect = higher value
Outline: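 Readout is yeast growth inhibition versus vehicle-treated controls, using a strain with cln2 and rad14 alterations exposed to compound.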

[5] = NCI Yeast Anticancer Drug Screen. Data for the bub3 strain (AID 167); conditions: S. cerevisiae bub3 mutant strain, stronger effect = higher value
Outline: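 Steps: expose the mutant yeast strain to compound; grow alongside vehicle-treated cultures; measure growth; express inhibition against the vehicle cultures.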

[6] = NCI Yeast Anticancer Drug Screen. Data for the wt2 strain (AID 169);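 further: 0% = growth of vehicle-treated yeast cultures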; conditions: S. cerevisiae wt2 strain growth inhibition, stronger effect = higher value
Outline: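 Against vehicle-treated controls, the growth of yeast exposed to each compound was compared, and the inhibition was recorded.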

[7] = NCI Yeast Anticancer Drug Screen. Data for the mlh1 strain (AID 171);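 further: 0% = growth of vehicle-treated control cultures of the same strain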; conditions: S. cerevisiae mlh1 strain growth inhibition, stronger effect = higher value
Outline: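 Measured: yeast growth. Reference: vehicle-treated controls. Organism: strain with a defined alteration affecting DNA damage repair or cell cycle control, treated with compound.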

[8] = NCI Yeast Anticancer Drug Screen. Data for the sgs1 strain (AID 173);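 further: 0% = growth of vehicle-only control cultures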; conditions: S. cerevisiae sgs1 mutant, stronger effect = higher value
Outline: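 Each compound was added to cultures of the altered yeast strain. Growth was recorded, and inhibition was derived by comparison with vehicle controls.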

[9] = NCI Yeast Anticancer Drug Screen. Data for the mlh1 rad18 strain (AID 175); conditions: S. cerevisiae mlh1 rad18 strain growth inhibition, stronger effect = higher value
Outline: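 Genetically defined yeast (DNA repair-deficient) exposed to compounds; growth inhibition determined relative to vehicle.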

[10] = NCI Yeast Anticancer Drug Screen. Data for the rad18 strain (AID 177); conditions: S. cerevisiae rad18 mutant growth inhibition, stronger effect = higher value
Outline: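 Vehicle-treated cultures served as the baseline for scoring compound-induced growth inhibition in DNA-repair-mutant yeast.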

[11] = NCI Yeast Anticancer Drug Screen. Data for the rad52 strain (AID 147);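 further: 0% = growth of vehicle-treated control cultures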; conditions: S. cerevisiae rad52 mutant growth inhibition, stronger effect = higher value
Outline: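 The repair-mutant yeast strain was incubated with compounds, then growth was read and inhibition derived relative to vehicle.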

[12] = NCI Yeast Anticancer Drug Screen. Data for the wt1 strain (AID 149);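 further: 0% = growth of vehicle-treated wt1 cultures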; conditions: S. cerevisiae wt1 strain (SPY 50644) growth inhibition, stronger effect = higher value
Outline: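 Compounds are added to wt1 yeast cultures. Growth is then measured. Inhibition is expressed relative to vehicle-treated controls.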

[13] = NCI Yeast Anticancer Drug Screen. Data for the rad50EPP+ strain (AID 151);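 further: 0% = growth of vehicle-treated control cultures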; conditions: S. cerevisiae rad50 mutant strain, stronger effect = higher value
Outline: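 Vehicle-normalised growth inhibition; rad50EPP+ yeast strain, altered in DNA damage repair, compound-treated.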

[14] = NCI Yeast Anticancer Drug Screen. Data for the rad50 strain (AID 155);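 further: 0% = growth of vehicle-only cultures of the same strain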; conditions: S. cerevisiae rad50 strain growth inhibition, stronger effect = higher value
Outline: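 Inhibition values express reduced yeast growth in compound-treated cultures relative to vehicle-treated controls.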

[15] = NCI Yeast Anticancer Drug Screen. Data for the rad14 strain (AID 159);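 further: 0% = growth of vehicle-treated control cultures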; conditions: S. cerevisiae rad14 strain growth inhibition, stronger effect = higher value
Outline: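 A mutant yeast strain defective in DNA damage repair is treated with compound; inhibition of its growth is scored against untreated, vehicle-exposed cultures.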

[16] = at 5.0 µM (retest, dose inferred, filed as 0.5)
[17] = at 50.0 µM (retest, dose inferred, filed as 5.0)

Measured: growth inhibition

CC1OCC2OC(C)OC(C3C4=C(CC(C)(C)CC4=O)OC4=C3C(=O)CC(C)(C)C4)C2O1 (centres undefined)
inactive: [1]; [16] 7% | [1]; at 11.0 µM 12% | [1]; at 33.0 µM 28% | [1]; [17] -18% | [1]; at 50.0 µM 27.4% | [1]; at 100.0 µM 46% | [2]; [16] 5% | [2]; [17] 37% | [2]; at 50.0 µM 40.7% | [3]; at 1.2 µM -2% | [3]; at 3.7 µM -4% | [3]; at 11.0 µM -2% | [3]; at 33.0 µM -2% | [3]; at 100.0 µM -3% | [4]; [16] 5% | [4]; [17] 15% | [4]; at 50.0 µM 3.55% | [5]; at 1.2 µM 1% | [5]; at 3.7 µM 2% | [5]; [16] -46% | [5]; at 11.0 µM 7% | [5]; at 33.0 µM 29% | [5]; [17] 32% | [5]; at 50.0 µM 57.8% | [5]; at 100.0 µM 66% | [6]; at 1.2 µM -1% | [6]; at 3.7 µM 9% | [6]; at 11.0 µM 1% | [6]; at 33.0 µM 4% | [6]; at 100.0 µM 23% | [7]; at 1.2 µM 1% | [7]; at 3.7 µM 2% | [7]; at 11.0 µM 4% | [7]; at 33.0 µM 8% | [7]; at 100.0 µM 25% | [8]; at 1.2 µM -2% | [8]; at 3.7 µM 1% | [8]; at 11.0 µM 9% | [8]; at 33.0 µM 32% | [8]; at 100.0 µM 65% | [9]; [16] 9% | [9]; [17] 46% | [10]; at 1.2 µM 3% | [10]; at 3.7 µM 18% | [10]; at 11.0 µM 43%
active: [9]; at 50.0 µM 80.7% | [10]; at 33.0 µM 78% | [10]; at 100.0 µM 91%

O=C(O)c1ccccc1NC(=S)c1ccccc1
inactive: [11]; at 1.2 µM -5% | [11]; at 3.7 µM -1% | [11]; at 11.0 µM -4% | [11]; at 33.0 µM 7% | [11]; at 100.0 µM 67% | [12]; at 1.2 µM 4% | [12]; at 3.7 µM 1% | [12]; at 11.0 µM -4% | [12]; at 33.0 µM -5% | [12]; at 100.0 µM 26% | [13]; at 1.2 µM 13% | [13]; at 3.7 µM 14% | [13]; at 11.0 µM 34% | [13]; at 33.0 µM 53% | [14]; at 1.2 µM -3% | [14]; at 3.7 µM -26% | [14]; [16] 53% | [14]; at 11.0 µM -20% | [14]; at 33.0 µM -11% | [14]; at 50.0 µM 4.25% | [1]; at 1.2 µM -31% | [1]; at 3.7 µM -10% | [1]; [16] 63% | [1]; at 11.0 µM -26% | [1]; at 33.0 µM -23% | [1]; at 50.0 µM 11.6% | [1]; at 100.0 µM 10% | [15]; at 1.2 µM 2% | [15]; at 3.7 µM 4% | [15]; at 11.0 µM -4% | [15]; at 33.0 µM 17% | [15]; at 100.0 µM 68% | [2]; [16] -20% | [2]; [17] 65% | [2]; at 50.0 µM -0.55% | [3]; at 1.2 µM 0% | [3]; at 3.7 µM 11% | [3]; at 11.0 µM 6% | [3]; at 33.0 µM 10% | [3]; at 100.0 µM 33% | [4]; [16] 27% | [4]; [17] 54% | [4]; at 50.0 µM 1% | [5]; at 1.2 µM -16% | [5]; at 3.7 µM -12% | [5]; [16] 16% | [5]; at 11.0 µM 0% | [5]; at 33.0 µM 5% | [5]; at 50.0 µM 17.4% | [6]; at 1.2 µM -1% | [6]; at 3.7 µM 5% | [6]; at 11.0 µM 1% | [6]; at 33.0 µM 1% | [6]; at 100.0 µM 42% | [7]; at 1.2 µM 3% | [7]; at 3.7 µM 5% | [7]; at 11.0 µM 3% | [7]; at 33.0 µM 5% | [7]; at 100.0 µM 62% | [8]; at 1.2 µM -18% | [8]; at 3.7 µM -6% | [8]; at 11.0 µM -12% | [8]; at 33.0 µM -4% | [8]; at 100.0 µM 53% | [9]; [16] 43% | [9]; at 50.0 µM 1.6% | [10]; at 1.2 µM -16% | [10]; at 3.7 µM -4% | [10]; at 11.0 µM -8% | [10]; at 33.0 µM 16% | [10]; at 100.0 µM 69%
active: [13]; at 100.0 µM 83% | [14]; [17] 97% | [14]; at 100.0 µM 83% | [1]; [17] 96% | [5]; [17] 79% | [5]; at 100.0 µM 70% | [9]; [17] 99%

Nc1nc(-c2cccnc2)cc(-c2cc(-c3cccnc3)nc(N)n2)n1
inactive: [11]; at 1.2 µM 0% | [11]; at 3.7 µM 0% | [11]; at 11.0 µM -3% | [11]; at 33.0 µM -2% | [11]; at 100.0 µM -8% | [12]; at 1.2 µM 0% | [12]; at 3.7 µM -1% | [12]; at 11.0 µM -1% | [12]; at 33.0 µM -2% | [12]; at 100.0 µM -2% | [13]; at 1.2 µM -2% | [13]; at 3.7 µM -3% | [13]; at 11.0 µM -3% | [13]; at 33.0 µM 0% | [13]; at 100.0 µM -2% | [14]; at 1.2 µM 0% | [14]; at 3.7 µM 5% | [14]; [16] 1% | [14]; at 11.0 µM 2% | [14]; at 33.0 µM 4% | [14]; [17] 5% | [14]; at 50.0 µM 3.7% | [14]; at 100.0 µM 8% | [1]; at 1.2 µM 0% | [1]; at 3.7 µM 2% | [1]; [16] 24% | [1]; at 11.0 µM -1% | [1]; at 33.0 µM 0% | [1]; [17] 33% | [1]; at 50.0 µM 1.1% | [1]; at 100.0 µM -6% | [15]; at 1.2 µM -1% | [15]; at 3.7 µM 2% | [15]; at 11.0 µM -1% | [15]; at 33.0 µM 0% | [15]; at 100.0 µM -1% | [2]; [16] 19% | [2]; [17] 15% | [2]; at 50.0 µM 0.15% | [3]; at 1.2 µM -2% | [3]; at 3.7 µM 2% | [3]; at 11.0 µM 2% | [3]; at 33.0 µM 1% | [3]; at 100.0 µM 1% | [4]; [16] 46% | [4]; at 50.0 µM 9.95% | [5]; at 1.2 µM 0% | [5]; at 3.7 µM -6% | [5]; [16] -17% | [5]; at 11.0 µM 0% | [5]; at 33.0 µM -2% | [5]; [17] -5% | [5]; at 50.0 µM 6.3% | [5]; at 100.0 µM -10% | [6]; at 1.2 µM -1% | [6]; at 3.7 µM 0% | [6]; at 11.0 µM 1% | [6]; at 33.0 µM -1% | [6]; at 100.0 µM 0% | [7]; at 1.2 µM -1% | [7]; at 3.7 µM -1% | [7]; at 11.0 µM -13% | [7]; at 33.0 µM -14% | [7]; at 100.0 µM 13% | [8]; at 1.2 µM -2% | [8]; at 3.7 µM -4% | [8]; at 11.0 µM -4% | [8]; at 33.0 µM -6% | [8]; at 100.0 µM -7% | [9]; [16] -15% | [9]; [17] 10% | [9]; at 50.0 µM 28.6% | [10]; at 1.2 µM -2% | [10]; at 3.7 µM -4% | [10]; at 11.0 µM -9% | [10]; at 33.0 µM -18% | [10]; at 100.0 µM -28%
active: [4]; [17] 86%
